For nine molecules, growth inhibition results are on record in PubChem BioAssay (NCI).

Compounds without any hit were thinned out: in the full panel of roughly 79,000, 15% have a hit. Values without a mark were called inactive. The source made the active and inactive calls. Rule as the data show it: active = growth inhibition above about 70%; inactive = the rest.

A short description of assay [1]: NCI Yeast Anticancer Drug Screen. Data for the rad50 strain (AID 155).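 Also: 0% = growth of vehicle-only cultures of the same strain.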 Conditions: S. cerevisiae rad50 strain growth inhibition, stronger effect = higher value. In outline: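 DNA repair mutant yeast, compound exposure, growth read-out; inhibition is taken relative to vehicle.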
The nature of assay [2]: NCI Yeast Anticancer Drug Screen. Data for the mec2-1 strain (AID 157). Conditions: S. cerevisiae mec2-1 strain, stronger effect = higher value. In outline:
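Cells of the genetically defined mec2-1 yeast strain are incubated with test compound. Inhibition of growth is calculated against vehicle-treated controls.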

A short description of assay [3]: NCI Yeast Anticancer Drug Screen. Data for the sgs1 mgt1 strain (AID 161).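 Also: 0% = growth of cultures given vehicle only.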 Conditions: S. cerevisiae sgs1 mgt1 strain, stronger effect = higher value. In outline: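 Genetically altered yeast, compound exposure, growth inhibition relative to vehicle.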
Assay [4] in a line: NCI Yeast Anticancer Drug Screen. Data for the cln2 rad14 strain (AID 165).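 Also: 0% = growth equal to vehicle treated cultures.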 The conditions noted are these: S. cerevisiae cln2 rad14 strain, stronger effect = higher value. The method in brief:
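The screen exposed genetically defined yeast (cln2 rad14) to test compounds and scored growth inhibition relative to vehicle-treated controls.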

Assay [5] is described as follows: NCI Yeast Anticancer Drug Screen. Data for the bub3 strain (AID 167). Conditions: S. cerevisiae bub3 mutant strain, stronger effect = higher value. In outline: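 In this screen, a yeast mutant lacking normal mitotic checkpoint function is challenged with compound. Relative growth versus vehicle gives the inhibition value.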
Assay [6] is described as follows: NCI Yeast Anticancer Drug Screen. Data for the mlh1 rad18 strain (AID 175). Conditions: S. cerevisiae mlh1 rad18 strain growth inhibition, stronger effect = higher value. The method in brief: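 Compound-treated yeast growth, normalised to vehicle controls. Strain bears defined DNA repair mutations.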
The mark [7] stands for this setting: at 5.0 µM (retest, dose inferred, filed as 0.5).
The mark [8] stands for this setting: at 50.0 µM (retest, dose inferred, filed as 5.0).

On to `COc1cc2c(cc1C(C)C)CCC1C(C)(C#N)CCCC21C` (configuration not stated), for which the growth inhibition is -6% in assay [1] (setting [7]); -21% in assay [1] (setting [8]); 34.4% in assay [1] (at 50.0 µM); 3% in assay [2] (setting [7]); -11% in assay [2] (setting [8]); 46.5% in assay [2] (at 50.0 µM). Besides, the growth inhibition in assay [3] (setting [7]) was -11%; in assay [3] (setting [8]), -29%; in assay [3] (at 50.0 µM), 47.5%; in assay [4] (setting [7]), 1%; in assay [4] (setting [8]), -22%; in assay [4] (at 50.0 µM), 80.1% (active). Besides, the growth inhibition in assay [5] (setting [7]) is 0%; in assay [5] (setting [8]), -10%; in assay [5] (at 50.0 µM), 45.1%; in assay [6] (setting [7]), -3%; in assay [6] (setting [8]), -29%; in assay [6] (at 50.0 µM) it was 88.8% (active).
For `CC(=O)N=C1N(/C=C2\C(=O)Oc3ccccc3C2=O)C(=O)/C(=C/c2cccc(Cl)c2Cl)N1C`, the growth inhibition was 5% in assay [1] (setting [7]); 89% (active) in assay [1] (setting [8]); -7.75% in assay [1] (at 50.0 µM); 12% in assay [2] (setting [7]); 61% in assay [2] (setting [8]); 0.2% in assay [2] (at 50.0 µM). Also, the growth inhibition is -12% in assay [3] (setting [7]); 8% in assay [3] (setting [8]); 28.2% in assay [3] (at 50.0 µM); 7% in assay [4] (setting [7]); 25% in assay [4] (setting [8]); -21.8% in assay [4] (at 50.0 µM). The growth inhibition in assay [5] (setting [7]) was -11%; in assay [5] (setting [8]), 17%; in assay [5] (at 50.0 µM), -37.5%; in assay [6] (setting [7]), 13%; in assay [6] (setting [8]) it was 95% (active); in assay [6] (at 50.0 µM) it was -22.4%.
Regarding `C=Cc1ccccc1C1(O)C=CC(OC)(OC)C=C1`, the growth inhibition in assay [1] (setting [7]) is 17%; in assay [1] (setting [8]), 25%; in assay [1] (at 50.0 µM), 44%; in assay [2] (setting [7]) it was 11%; in assay [2] (setting [8]), 16%; in assay [2] (at 50.0 µM) it was 7.1%. Moreover, the growth inhibition in assay [3] (setting [7]) was 12%; in assay [3] (setting [8]), 14%; in assay [3] (at 50.0 µM) it was 34.5%; in assay [4] (setting [7]), 17%; in assay [4] (setting [8]), 31%; in assay [4] (at 50.0 µM) it was -2.15%. Besides, the growth inhibition in assay [5] (setting [7]) is 8%; in assay [5] (setting [8]), 9%; in assay [5] (at 50.0 µM), 44.2%; in assay [6] (setting [7]), 21%; in assay [6] (setting [8]), 32%; in assay [6] (at 50.0 µM) it was 15.2%.
Take `Cc1ccc(C(CN)(CCBr)c2ccc(C)cc2)cc1`: the growth inhibition in assay [1] (setting [7]) was 63%; in assay [1] (setting [8]), 99% (active); in assay [1] (at 50.0 µM), 99.5% (active); in assay [2] (setting [7]), 50%; in assay [2] (setting [8]), 98% (active); in assay [2] (at 50.0 µM) it was 99.5% (active). Also, the growth inhibition is 59% in assay [3] (setting [7]); 99% (active) in assay [3] (setting [8]); 99.7% (active) in assay [3] (at 50.0 µM); 19% in assay [4] (setting [7]); 90% (active) in assay [4] (setting [8]); 99.4% (active) in assay [4] (at 50.0 µM). Moreover, the growth inhibition in assay [5] (setting [7]) was 36%; in assay [5] (setting [8]) it was 91% (active); in assay [5] (at 50.0 µM), 99% (active); in assay [6] (setting [7]) it was 92% (active); in assay [6] (setting [8]) it was 98% (active); in assay [6] (at 50.0 µM), 99.5% (active).
As for `CC(=O)Nc1ccc(/C=c2\sc3nnc(-c4cccnc4)n3c2=O)cc1`, the growth inhibition in assay [1] (setting [7]) was 33%; in assay [1] (setting [8]) it was 87% (active); in assay [1] (at 50.0 µM) it was 89.8% (active); in assay [2] (setting [7]), 7%; in assay [2] (setting [8]), 91% (active); in assay [2] (at 50.0 µM), 88% (active). Further, the growth inhibition in assay [3] (setting [7]) is 6%; in assay [3] (setting [8]), 78% (active); in assay [3] (at 50.0 µM) it was 87.2% (active); in assay [4] (setting [7]), -5%; in assay [4] (setting [8]), 58%; in assay [4] (at 50.0 µM), 71% (active). The growth inhibition is 8% in assay [5] (setting [7]); 94% (active) in assay [5] (setting [8]); 80.5% (active) in assay [5] (at 50.0 µM); -17% in assay [6] (setting [7]); 95% (active) in assay [6] (setting [8]); 86.5% (active) in assay [6] (at 50.0 µM).
With `ClC/C=C/c1ccccc1`, the growth inhibition in assay [1] (setting [7]) was 2%; in assay [1] (setting [8]) it was 31%; in assay [1] (at 50.0 µM) it was 68.8%; in assay [2] (setting [7]), -1%; in assay [2] (setting [8]), 11%; in assay [2] (at 50.0 µM), 16.9%. In addition, the growth inhibition in assay [3] (setting [7]) is 3%; in assay [3] (setting [8]), 15%; in assay [3] (at 50.0 µM), 61%; in assay [4] (setting [7]) it was 6%; in assay [4] (setting [8]) it was 1%; in assay [4] (at 50.0 µM), -7.2%. Moreover, the growth inhibition in assay [5] (setting [7]) was 7%; in assay [5] (setting [8]), 20%; in assay [5] (at 50.0 µM), 37.1%; in assay [6] (setting [7]), 3%; in assay [6] (setting [8]), 18%; in assay [6] (at 50.0 µM), 62.6%.
`Brc1ccc2[nH]c3ccccc3c2c1`: the growth inhibition in assay [1] (setting [7]) is 2%; in assay [1] (setting [8]), 33%; in assay [1] (at 50.0 µM), 57.7%; in assay [2] (setting [7]), -4%; in assay [2] (setting [8]), 67%; in assay [2] (at 50.0 µM) it was 44.9%. Besides, the growth inhibition in assay [3] (setting [7]) is -3%; in assay [3] (setting [8]), 47%; in assay [3] (at 50.0 µM) it was 86.8% (active); in assay [4] (setting [7]) it was -2%; in assay [4] (setting [8]) it was 65%; in assay [4] (at 50.0 µM), 54.2%. The growth inhibition in assay [5] (setting [7]) is 3%; in assay [5] (setting [8]) it was 57%; in assay [5] (at 50.0 µM), 55.2%; in assay [6] (setting [7]), 4%; in assay [6] (setting [8]), 75% (active); in assay [6] (at 50.0 µM), 90% (active).
For `CN(C(=O)C(Cl)Cl)c1ccc(-c2csc(-c3ccccc3)n2)cc1`, the growth inhibition in assay [1] (setting [7]) is 5%; in assay [1] (setting [8]), 12%; in assay [1] (at 50.0 µM), 12.9%; in assay [2] (setting [7]), 10%; in assay [2] (setting [8]), -1%; in assay [2] (at 50.0 µM), 33.9%. The growth inhibition in assay [3] (setting [7]) was 6%; in assay [3] (setting [8]) it was 20%; in assay [3] (at 50.0 µM) it was -7.4%; in assay [4] (setting [7]), -2%; in assay [4] (setting [8]), -3%; in assay [4] (at 50.0 µM) it was 95.8% (active). In addition, the growth inhibition was 2% in assay [5] (setting [7]); 22% in assay [5] (setting [8]); 97% (active) in assay [5] (at 50.0 µM); 4% in assay [6] (setting [7]); 7% in assay [6] (setting [8]); 22.4% in assay [6] (at 50.0 µM).
For `C/C=C/C(=O)N1c2ccccc2CC1c1c(C)[nH]c2ccccc12` (configuration not stated), the growth inhibition in assay [1] (setting [7]) is 7%; in assay [1] (setting [8]) it was 90% (active); in assay [1] (at 50.0 µM) it was 94.3% (active); in assay [2] (setting [7]), 3%; in assay [2] (setting [8]), 96% (active); in assay [2] (at 50.0 µM), 94.8% (active). In addition, the growth inhibition is 3% in assay [3] (setting [7]); 95% (active) in assay [3] (setting [8]); 94.3% (active) in assay [3] (at 50.0 µM); 2% in assay [4] (setting [7]); 86% (active) in assay [4] (setting [8]); 96% (active) in assay [4] (at 50.0 µM). The growth inhibition in assay [5] (setting [7]) was 6%; in assay [5] (setting [8]) it was 86% (active); in assay [5] (at 50.0 µM), 95.5% (active); in assay [6] (setting [7]), 22%; in assay [6] (setting [8]) it was 96% (active); in assay [6] (at 50.0 µM) it was 96.6% (active).
